PubChem BioAssay (Tox21)
The source made the active and inactive calls. Calls follow the shape of the dose curve; as a rule, active = well fitted curve in the direction sought with a large enough effect in the repeat runs; inconclusive = weak or mixed curves; inactive = flat fitted curve, though single readings scatter.

Experiment: qHTS assay to test for compound auto fluorescence at 590 nm (red) in HepG2 cells (AID 720674)
Conditions: HepG2 autofluorescence, red 540/590 nm, 1 h; series mostly up to 91.3 µM
Source text: U.S. Tox21 Program National Center for Advancing Translational Sciences [NCATS] NIH Chemical Genomics Center [NCGC] U.S. Environmental Protection Agency [EPA] National Institutes of Environmental Health Sciences [NIEHS] National Toxicology Program [NTP] U.S. Food and Drug Administration [FDA] Tox21 Assay Overview: Compound auto fluorescence often interferes with screening of the compound library against various biological targets and signaling pathways. Some of these compounds may have fluorophoric properties. Such properties may interfere with the assay outputs resulting in false positives and/or negatives. To decrease such complications and ensure the compound activities are relevant in terms of biological response, the Tox21 10K compound library was screened for auto fluorescence. From the fluorophores used as reporter signals in our screening assays, the auto fluorescence equivalencies of compounds against three fluorophores have been evaluated: Triamterene, Fluorescein and Rose Bengal sodium for blue, green and red fluorescence, respectively. The fluorescence intensities were measured using Excitation/Emission wavelengths at 405/460nm, 485/535nm and 540/590nm for blue, green and red labels, respectively. This assay includes the red fluorescence data.
Tox21 Assay Protocol Summary: 2,000 HepG2 cells in 5 uL of culture medium (MEM containing 10% FBS) per well were dispensed into black wall/clear bottom 1536-well plates using a Multidrop Combi Dispenser (ThermoFisher Scientific, Waltham, MA). The assay plates were incubated overnight at 37 C to allow cell attachment to the well bottom, followed by the transfer of 23 nL compound or DMSO vehicle by a pintool work station (Kalypsys , San Diego, CA). After the assay plates were incubated for 1 hr at 37 C and 5% CO2, fluorescence intensities in the assay plates were measured by an Envision (PerkinElmer, Shelton, CT) plate reader using three labels for measuring blue, green and red fluorescence at […] 460, 535 and 590 nm respectively.

| SMILES | outcome |
| --- | --- |
| O=c1n(CCCN2CCN(c3cccc(Cl)c3)CC2)nc2ccccn12 | inactive |
| CCCOC(=O)NCCCN(C)C | inactive |
| Clc1cccc(Cl)c1NC1=NCCN1 | inactive |
| CC(C)=CCC/C(C)=C/C=O | inactive |
| O=[N+]([O-])c1cc(C(F)(F)F)ccc1Cl | inactive |
| CC1=CC(=O)CC(C)(C)C1 | inactive |
| COc1c2ccoc2cc2oc(=O)ccc12 | inactive |
| Cc1cc(C)c(O)c(C)c1 | inactive |
| CC(=O)OC(C)(C)C1CC=C(C)CC1 (stereo not given) | inactive |
| CC(=O)OC/C=C(\C)CCC=C(C)C | inactive |
| O=C1C(N(CO)C(=O)NCO)N(CO)C(=O)N1CO (stereo not given) | inactive |
| CCn1cc(C(=O)O)c(=O)c2cc3c(cc21)OCO3 | inactive |
| CCCCC(CC)COC(=O)c1ccc(C(=O)OCC(CC)CCCC)cc1 (stereo not given) | inactive |
| CCCCC(=O)O | inactive |
| O=C(c1ccccc1)c1ccc(O)c(O)c1O | inactive |
| CCCCCCC(=O)O | inactive |
| C=CC(=O)NCOCCCC | inactive |
| CCCCCCCCO | inactive |
| CC(=O)C(C)C | inactive |
| CC(=O)OC[C@H]1O[C@@](COC(C)=O)(O[C@H]2O[C@H](COC(C)=O)[C@@H](OC(C)=O)[C@H](OC(C)=O)[C@H]2OC(C)=O)[C@@H](OC(C)=O)[C@@H]1OC(C)=O | inactive |

| SMILES | outcome |
| --- | --- |
| CCCOCC(C)O (stereo not given) | inactive |
| CS(=O)(=O)c1ccc(Cl)cc1 | inactive |
| C1CCCNCC1 | inactive |
| CC1(C)[C@@H](O[C@H]2O[C@H](C(=O)O)[C@@H](O)[C@H](O)[C@H]2O[C@@H]2O[C@H](C(=O)O)[C@@H](O)[C@H](O)[C@H]2O)CC[C@]2(C)[C@H]3C(=O)C=C4[C@@H]5C[C@@](C)(C(=O)O)CC[C@]5(C)CC[C@@]4(C)[C@]3(C)CC[C@@H]12 | inactive |
| CC(=O)CC(=O)N(C)C | inactive |
| O=C(O)C1=NN(c2ccc(S(=O)(=O)O)cc2)C(=O)C1 | inactive |
| NC(=O)NC(N)=O | inactive |
| COC(=O)CCCCC(=O)OC | inactive |
| C=CC(C)(C)C | inactive |
| COc1cc(NC(=O)CC(C)=O)c(OC)cc1Cl | inactive |
| CC(=O)Nc1ccc(CC(=O)O)cc1 | inactive |
| NC(N)=S | inactive |
| Cc1ccccc1Cl | inactive |
| COc1ccc([C@@H]2CC(=O)c3c(O)cc(O[C@@H]4O[C@H](CO[C@@H]5O[C@@H](C)[C@H](O)[C@@H](O)[C@H]5O)[C@@H](O)[C@H](O)[C@H]4O)cc3O2)cc1OC | inactive |
| CC/C=C(\C(=O)N[C@@H]1C(=O)N2C(C(=O)OCOC(=O)C(C)(C)C)=C(COC(N)=O)CS[C@H]12)c1csc(N)n1 | inactive |
| CCCCCC(C)=O | inactive |
| C[n+]1ccn(CCO)c1 | inactive |
| C[Si](C)(C)N[Si](C)(C)C | inactive |
| N#CCC(=O)O | inactive |
| Cc1cc(C)cc(O)c1 | inactive |
